Test results taken from ChEMBL document CHEMBL1157539, “Thousands of chemical starting points for antimalarial lead identification” (Nature, 2010).

How the values were obtained:
Type in all cases: functional
Plasmodium falciparum [1] = assay: GSK_TCMDC: Inhibition of Plasmodium falciparum 3D7 in whole red blood cells, using parasite LDH activity as an index of growth. Test compounds present at 2uM
Plasmodium falciparum [2] = assay: GSK_TCMDC: Inhibition of Plasmodium falciparum Dd2 in whole red blood cells, using parasite LDH activity as an index of growth. Test compounds present at 2uM
HepG2 = assay: GSK_TCMDC: Percent inhibition of human HepG2 cell line. Test compounds present at 10uM.

Structure (SMILES)	Inhibition (Plasmodium falciparum [1]) [%]	Inhibition (Plasmodium falciparum [2]) [%]	Inhibition (HepG2) [%]
O=C(/C=C/c1ccc([N+](=O)[O-])cc1)N1CCC(NS(=O)(=O)c2ccc(F)cc2)CC1	96	0	0
Cc1cc(NC2CCN(Cc3ccccc3)CC2)nc(NCCCCc2ccccc2)n1	100	60	65
O=[N+]([O-])c1ccc2c(c1)c1ccccc1n2Cc1ccccc1O	93	84	0
N=C(/N=C(/NCCCCCCN/C(=N\C(=N)Nc1ccc(Cl)cc1)N1CCOCC1)N1CCOCC1)Nc1ccc(Cl)cc1	93	91	0
C=CCOC(=O)N1CCC(CNCc2cccc(-c3cccc(-c4nc5cc(F)ccc5[nH]4)c3)c2)C1.O=C(O)C(F)(F)F (stereo not drawn)	100	49	20
COc1ccc(CCC(C)(C)NCC(O)c2cccc(C(F)(F)F)c2)cc1 (stereo not drawn)	99	98	26
Cc1cccc2[nH]cc(C3CCN(CCC4CCN(C(=O)/C=C/c5ccc(Cl)c(Cl)c5)CC4)CC3)c12	91	8	13
O=C(NC1CCN(CCC[C@]2(c3ccc(Cl)c(Cl)c3)CCCN(C(=O)c3ccccc3)C2)CC1)c1ccc(F)cc1	90	68	52
CC(C)c1ccc(NC(=O)c2ccc(C(=O)NC3CCN(CC4CCCCC4)C3)cc2)cc1.O=C(O)C(F)(F)F (stereo not drawn)	93	26	35
COc1ccc(-c2nc(NC(=O)CSc3ccccc3)sc2C)cc1	94	31	6
CN(CCCNCc1cccc2ccccc12)CCCNCc1cccc2ccccc12.Cl	100	94	93
